Measurements taken from PubChem BioAssay (Tox21).
Values joined by “and” are separate entries in the source; they are usually repeats but may differ in a detail not shown here. Equal entries are not always repeated. Results filed as inconclusive are left out. Where a call stands in place of a potency, no number is given. Some compounds were tested as several samples or in several runs, with calls that do not always agree. Active and inactive are the calls of the source. Unless noted, the call rests on the fitted dose curve; in most records, active means well fitted curve in the direction sought with a large enough effect in the repeat runs; inconclusive means weak or mixed curves; inactive means no such curve, though single readings can be large; an effect the other way counts as inactive or inconclusive.

Experiments:
[1] = qHTS assay to identify small molecule antagonists of the estrogen receptor alpha (ER-alpha) signaling pathway using the BG1 cell line in the presence of 0.1 nM 17-beta-estradiol - cell viability counter screen (AID 1259241); further: nearly all actives have a fitted effect of over 40% in size
How it was run: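 Viability in VM7Luc4E2 cells after 22 hr compound exposure under 0.1 nM 17beta-estradiol stimulation, by CellTiter-Fluor.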

[2] = molecular target: Estrogen receptor (Homo sapiens) (UniProt P03372); assay: qHTS assay to identify small molecule antagonists of the estrogen receptor alpha (ER-alpha) signaling pathway using the BG1 cell line in the presence of 0.1 nM 17-beta-estradiol (AID 1259244); further: nearly all actives have a fitted effect of over 50% in size; further: potency means the concentration at half of the fitted maximal effect
How it was run: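 VM7Luc4E2 cells (endogenous full-length ER-alpha, stable 4xERE-luciferase) were grown 5 days in phenol red-free medium with charcoal-stripped FBS, then exposed 22 h at 37C to compounds plus 0.1 nM (final) 17beta-estradiol; ONE-Glo luminescence read-out.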

[3] = qHTS assay to identify small molecule HDAC inhibitors (AID 1259364); further: top concentration of the series differs between compounds; nearly all actives have a fitted effect of over 45% in size
How it was run: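 Wild-type HCT-116 cells were plated overnight, exposed to compounds for 2 h at 37 °C, then given HDAC-Glo class I/II luminogenic reagent for 30 min at room temperature before luminescence was read.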

[4] = qHTS assay to identify small molecule HDAC inhibitors - cell viability counter screen (AID 1259365); further: nearly all actives have a fitted effect of over 50% in size; further: potency means the concentration at half of the fitted maximal effect
How it was run: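 Cytotoxicity was gauged in wild-type HCT-116 cells after a brief 2hr treatment with DMSO-dissolved compounds at 37C and 5% CO2, using CellTiter-Glo luminescence developed for 30min at room temperature.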

[5] = qHTS assay to identify small molecule agonists of the sonic hedgehog signaling (Shh) pathway - cell viability counter screen (AID 1259366); further: nearly all actives have a fitted effect of over 50% in size; further: potency means the concentration at half of the fitted maximal effect
How it was run: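 Stable Gli1-Luc NIH/3T3 clone, 2,000 cells/well. Compound exposure 24hr at 37C. Read-out: CellTiter-Fluor fluorescence.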

[6] = qHTS assay to identify small molecule antagonists of the sonic hedgehog signaling (Shh) pathway - cell viability counter screen (AID 1259367); further: nearly all actives have a fitted effect of over 55% in size; further: potency means the concentration at half of the fitted maximal effect
How it was run: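 NIH/3T3-derived Gli1-Luc reporter cells (2,000 per well) rested 4 hr at 37 C, then received DMSO compounds plus conditioned medium. After 23 hr of treatment, CellTiter-Fluor was added for 1 hr at 37C and fluorescence read.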

[7] = qHTS assay to identify small molecule agonists of the sonic hedgehog signaling (Shh) pathway (AID 1259368; calls by dose curve; further: series mostly up to about 92 µM; nearly all actives have a fitted effect of over 15% in size)
How it was run: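 NIH/3T3-derived 3T3Gli1-Luc cells carrying a stably integrated Gli1 response element–firefly luciferase reporter were plated, left 4 hr at 37 C, then given compounds in DMSO for 24 hr. Luminescence was read 30 min after adding luciferase reagent.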

[8] = qHTS assay to identify small molecule antagonists of the sonic hedgehog signaling (Shh) pathway (AID 1259369; calls by dose curve; further: nearly all actives have a fitted effect of over 45% in size; further: potency means the concentration at half of the fitted maximal effect)
How it was run: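 NIH/3T3-derived 3T3Gli1-Luc cells with stably integrated Gli1-Luc reporter were preincubated 4hr at 37 C, then given compounds in DMSO plus Shh conditioned medium and incubated 24hr. Firefly luciferase luminescence read after 30min reagent at room temperature.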

[9] = molecular target: Estrogen receptor beta (Homo sapiens) (UniProt Q92731); assay: qHTS assay to identify small molecule agonists of the estrogen receptor beta (ER-beta) signaling pathway (AID 1259377; active means well fitted activation curve with a large enough effect in the signal ratio in the repeat runs, not every such curve was filed as active; the % refers to the signal ratio)
How it was run: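 Measured by fluorescence intensity from a B/G FRET beta-lactamase substrate (2 h, room temperature) in ER-beta-UAS-bla HEK293T cells treated with DMSO-dissolved compounds for 16 hr at 37C and 5% CO2.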

[10] = molecular target: Estrogen receptor beta (Homo sapiens) (UniProt Q92731); assay: qHTS assay to identify small molecule antagonists of the estrogen receptor beta (ER-beta) signaling pathway (AID 1259378; active means well fitted inhibition curve with a large enough effect in the signal ratio in the repeat runs, not every such curve was filed as active; the % refers to the signal ratio)
How it was run: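 ER-beta-UAS-bla HEK293T (GripTite) cells in 2% charcoal-stripped FBS medium were preincubated 6 hr at 37C, dosed with compound, then stimulated with 1 nM E2 (final) for 16 hr; beta-lactamase reporter read by B/G FRET fluorescence after 2 hr substrate loading.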

[11] = qHTS assay to identify small molecule agonists of the androgen receptor (AR) signaling pathway in the presence of an antagonist - cell viability counter screen (AID 1259379); further: series mostly up to about 92 µM; nearly all actives have a fitted effect of over 25% in size
How it was run: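 MDA-kb2 human breast carcinoma cells (stable MMTV-luciferase, AR/GR responsive) were seeded 3,000 cells/well, pre-incubated 5 hr at 37C without CO2, then given 3.0uM nilutamide and compounds at 15 concentrations for 16 hr. Viability was read by CellTiter-Fluor fluorescence.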

[12] = qHTS assay to identify small molecule agonists of the estrogen receptor beta (ER-beta) signaling pathway - cell viability counter screen (AID 1259380); further: nearly all actives have a fitted effect of over 30% in size; further: potency means the concentration at half of the fitted maximal effect
How it was run: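 ER-beta-UAS-bla HEK293T cells in medium with 2% charcoal-stripped FBS were preincubated 6 hr at 37C, dosed with compound in DMSO for 16 hr, then after the bla read, CellTiter-Glo was added for 30 min at room temperature; luminescence recorded.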

[13] = qHTS assay to identify small molecule antagonists of the estrogen receptor beta (ER-beta) signaling pathway - cell viability counter screen (AID 1259382); further: nearly all actives have a fitted effect of over 55% in size; further: potency means the concentration at half of the fitted maximal effect
How it was run: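 ER-beta-UAS-bla HEK293T cells (2,000/well, 2% charcoal-stripped FBS) were pre-incubated 6 hr at 37C, then given compound plus 1nM final 17-beta-estradiol for 16 hr. Viability was read in the same wells by CellTiter-Glo luminescence after 30 min at room temperature.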

[14] = molecular target: Estrogen receptor (Homo sapiens) (UniProt P03372); assay: qHTS assay to identify small molecule agonists of the estrogen receptor alpha (ER-alpha) signaling pathway in the presence of an antagonist (AID 1259383; calls by dose curve; further: nearly all actives have a fitted effect of over 15% in size; further: potency means the concentration at half of the fitted maximal effect; on activation: top concentration of the series differs between compounds)
How it was run: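 VM7Luc4E2 cells (endogenous full-length ER-alpha, 4×ERE-luciferase) were precultured 5 days in phenol red-free medium with 10% charcoal-stripped FBS, given 10.0nM ICI-182,780 (final), then treated with compounds at 15 concentrations for 22hr at 37C; luminescence read with ONE-Glo.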

[15] = qHTS assay to identify small molecule agonists or antagonists of the thyroid stimulating hormone receptor (TSHR) signaling pathway - wild type cell line counter screen (AID 1259384; calls by dose curve)
How it was run: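 Wild-type HEK293 cells were plated 18 h at 37 C/5% CO2, pin-dosed with compound plus Ro20-1724 medium, held 30 min at room temperature, then given cAMP-d2 and anti-cAMP-cryptate; fluorescence was read after 1 h. Fifteen concentrations, triplicate.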

[16] = molecular target: Thyrotropin receptor (Homo sapiens) (UniProt P16473); assay: qHTS assay to identify small molecule antagonists of the thyroid stimulating hormone receptor (TSHR) signaling pathway (AID 1259385; calls by dose curve; further: nearly all actives have a fitted effect of over 20% in size)
How it was run: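 TSHR-HEK293 cells were plated and held 18 h at 37C/5% CO2, then given compound plus Ro20-1724 and stimulated with TSH at 1.5 ng/mL final. After 30 min at room temperature, cAMP was detected with cAMP-d2/anti-cAMP-cryptate (1 h) by fluorescence.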

[17] = qHTS assay to identify small molecule antagonists of the androgen receptor (AR) signaling pathway using the MDA cell line in the presence of 0.5 nM R1881 - cell viability counter screen (AID 1259242); further: nearly all actives have a fitted effect of over 45% in size
How it was run: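 MDA-kb2 cells (human breast carcinoma, stably carrying MMTV-luciferase reporter) were exposed to compounds with 0.5 nM R1881 (final) for 16 hr at 37C, 0% CO2; viability then read as live-cell protease fluorescence (CellTiter-Fluor, 30 min) in the same wells.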

[18] = molecular target: Androgen receptor (Homo sapiens) (UniProt P10275); assay: qHTS assay to identify small molecule antagonists of the androgen receptor (AR) signaling pathway using the MDA cell line in the presence of 0.5 nM R1881 (AID 1259243); further: nearly all actives have a fitted effect of over 50% in size
How it was run: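 MDA-kb2 human breast carcinoma cells carrying an MMTV-luciferase reporter (AR- and GR-responsive) were plated, rested 5 hr at 37C, dosed with compounds, then stimulated with 0.5 nM R1881 (final) for 16 hr; luminescence was read after ONE-Glo.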

[19] = molecular target: Androgen receptor (Homo sapiens) (UniProt P10275); assay: qHTS assay to identify small molecule agonists of the androgen receptor (AR) signaling pathway in the presence of an antagonist (AID 1259381; calls by dose curve; further: nearly all actives have a fitted effect of over 15% in size)
How it was run: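 MDA-kb2 human breast carcinoma cells carrying an MMTV-luciferase reporter (AR- and GR-responsive) were treated with compounds at 15 concentrations plus 3.0uM final nilutamide for 16hr at 37C without CO2; luminescence was read after ONE-Glo addition.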

[20] = qHTS assay to identify small molecule phospholipidosis (PLD) inducers (AID 1259344; active means well fitted curve in the direction sought with a large enough effect; an effect the other way counts as inactive or inconclusive)
How it was run: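 HepG2 cells on collagen I, attached 4 h at 37 C, were co-treated with compound and LipidTOX Red dye for 24 h at 37 C, then fixed with paraformaldehyde plus Hoechst 33342 and imaged by high-content microscopy for phospholipid accumulation.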

Sequence of Thyrotropin receptor (Homo sapiens) (P16473 whole entry, looked up): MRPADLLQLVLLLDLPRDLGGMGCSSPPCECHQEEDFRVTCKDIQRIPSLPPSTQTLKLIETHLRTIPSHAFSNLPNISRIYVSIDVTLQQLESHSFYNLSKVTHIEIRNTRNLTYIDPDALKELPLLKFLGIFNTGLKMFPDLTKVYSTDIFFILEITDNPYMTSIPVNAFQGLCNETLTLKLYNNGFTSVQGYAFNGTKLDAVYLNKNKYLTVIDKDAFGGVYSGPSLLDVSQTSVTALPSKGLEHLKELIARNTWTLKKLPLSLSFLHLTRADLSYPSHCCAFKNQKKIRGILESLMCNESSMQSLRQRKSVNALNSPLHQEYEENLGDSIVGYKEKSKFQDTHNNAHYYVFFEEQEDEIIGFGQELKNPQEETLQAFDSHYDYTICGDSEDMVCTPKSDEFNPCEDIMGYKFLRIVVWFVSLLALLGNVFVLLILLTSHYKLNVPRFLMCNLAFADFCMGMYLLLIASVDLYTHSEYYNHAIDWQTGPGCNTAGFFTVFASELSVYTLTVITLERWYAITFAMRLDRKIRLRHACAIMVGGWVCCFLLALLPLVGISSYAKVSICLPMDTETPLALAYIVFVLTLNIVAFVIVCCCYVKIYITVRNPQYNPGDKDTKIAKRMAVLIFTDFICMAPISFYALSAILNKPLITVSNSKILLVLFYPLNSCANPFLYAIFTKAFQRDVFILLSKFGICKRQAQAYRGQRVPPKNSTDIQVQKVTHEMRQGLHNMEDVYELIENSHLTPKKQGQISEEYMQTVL
Sequence of Androgen receptor (Homo sapiens) (P10275 whole entry, looked up): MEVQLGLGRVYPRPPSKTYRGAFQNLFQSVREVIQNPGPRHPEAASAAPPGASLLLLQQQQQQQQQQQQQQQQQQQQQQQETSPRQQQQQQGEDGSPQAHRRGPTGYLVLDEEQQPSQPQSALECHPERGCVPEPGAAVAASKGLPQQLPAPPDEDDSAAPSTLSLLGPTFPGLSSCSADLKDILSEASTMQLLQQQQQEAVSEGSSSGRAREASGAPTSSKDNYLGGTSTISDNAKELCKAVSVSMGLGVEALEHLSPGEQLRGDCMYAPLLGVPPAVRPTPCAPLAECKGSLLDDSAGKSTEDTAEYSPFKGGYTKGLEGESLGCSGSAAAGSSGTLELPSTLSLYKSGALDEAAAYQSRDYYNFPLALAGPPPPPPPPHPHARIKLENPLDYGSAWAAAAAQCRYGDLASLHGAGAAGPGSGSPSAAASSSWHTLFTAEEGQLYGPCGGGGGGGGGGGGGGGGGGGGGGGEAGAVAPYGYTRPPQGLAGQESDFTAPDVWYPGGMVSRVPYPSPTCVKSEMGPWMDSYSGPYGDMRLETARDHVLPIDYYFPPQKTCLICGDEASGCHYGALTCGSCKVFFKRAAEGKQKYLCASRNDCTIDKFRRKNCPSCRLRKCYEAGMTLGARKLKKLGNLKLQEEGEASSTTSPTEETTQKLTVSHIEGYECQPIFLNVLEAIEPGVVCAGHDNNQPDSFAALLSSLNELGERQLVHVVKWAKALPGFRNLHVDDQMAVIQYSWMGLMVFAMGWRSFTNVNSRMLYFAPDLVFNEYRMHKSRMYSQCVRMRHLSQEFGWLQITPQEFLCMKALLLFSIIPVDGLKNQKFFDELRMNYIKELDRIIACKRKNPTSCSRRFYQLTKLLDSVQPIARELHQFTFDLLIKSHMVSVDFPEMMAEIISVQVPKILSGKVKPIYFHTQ
Sequence of Estrogen receptor beta (Homo sapiens) (Q92731 whole entry, looked up): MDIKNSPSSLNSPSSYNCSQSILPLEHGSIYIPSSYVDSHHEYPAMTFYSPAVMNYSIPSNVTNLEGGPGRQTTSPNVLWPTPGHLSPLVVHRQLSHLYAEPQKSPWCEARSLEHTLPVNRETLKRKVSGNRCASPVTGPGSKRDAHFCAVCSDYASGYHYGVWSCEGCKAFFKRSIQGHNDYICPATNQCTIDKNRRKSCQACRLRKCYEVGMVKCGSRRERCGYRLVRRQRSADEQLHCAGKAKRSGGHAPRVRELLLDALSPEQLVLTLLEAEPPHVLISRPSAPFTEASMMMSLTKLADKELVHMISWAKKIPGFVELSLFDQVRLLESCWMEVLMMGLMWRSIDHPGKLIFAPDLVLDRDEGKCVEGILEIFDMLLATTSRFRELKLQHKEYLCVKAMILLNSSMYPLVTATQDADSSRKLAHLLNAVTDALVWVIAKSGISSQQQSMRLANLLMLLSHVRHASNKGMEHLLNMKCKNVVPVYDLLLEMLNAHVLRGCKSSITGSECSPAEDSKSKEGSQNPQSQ
Sequence of Estrogen receptor (Homo sapiens) (P03372 whole entry, looked up): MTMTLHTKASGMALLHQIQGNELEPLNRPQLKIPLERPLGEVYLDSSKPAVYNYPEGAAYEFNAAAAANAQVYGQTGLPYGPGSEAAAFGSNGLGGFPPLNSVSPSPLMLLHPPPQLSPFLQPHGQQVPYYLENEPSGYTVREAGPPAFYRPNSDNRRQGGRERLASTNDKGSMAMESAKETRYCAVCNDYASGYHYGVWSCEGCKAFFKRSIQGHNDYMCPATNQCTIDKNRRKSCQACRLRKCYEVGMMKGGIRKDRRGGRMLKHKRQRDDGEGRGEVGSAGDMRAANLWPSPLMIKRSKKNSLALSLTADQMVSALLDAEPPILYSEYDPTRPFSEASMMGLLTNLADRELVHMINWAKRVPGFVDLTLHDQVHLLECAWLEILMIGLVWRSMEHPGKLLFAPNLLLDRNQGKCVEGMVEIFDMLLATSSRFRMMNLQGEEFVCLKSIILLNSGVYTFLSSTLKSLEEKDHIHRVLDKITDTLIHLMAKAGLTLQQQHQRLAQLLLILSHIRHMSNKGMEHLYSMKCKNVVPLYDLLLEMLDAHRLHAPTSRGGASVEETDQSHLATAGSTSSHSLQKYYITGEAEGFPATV

Compound	Potency [1]	Potency [2]	Potency [3]	Potency [4]	Potency [5]	Potency [6]	Potency [7]	Potency [8]	Potency [9]	Potency [10]	Potency [11]	Potency [12]	Potency [13]	Potency [14]	outcome [15]	Potency [16]	Potency [17]	Potency [18]	Potency [19]	outcome [20]
CCCCC(CC)CO[N+](=O)[O-] (stereo unspecified)	inactive	inactive	inactive	inactive	inactive	inactive	inactive	inactive	inactive	inactive	inactive	inactive	inactive	inactive	inactive	inactive	–	–	–	–
CC(C)CCCCCCCOC(=O)c1ccccc1C(=O)OCCCCCCCC(C)C	inactive	–	inactive	inactive	inactive	inactive	inactive	inactive	inactive	inactive	inactive	inactive	inactive	–	–	inactive	–	–	–	–
CN(C1CCCCC1)C1CCCCC1	–	inactive	inactive	inactive	–	inactive	inactive	inactive	inactive	inactive	inactive	inactive	inactive	inactive	inactive	inactive	inactive	inactive	inactive	–
CC(=O)OC(c1ccccc1)C(Cl)(Cl)Cl (stereo unspecified)	inactive	inactive	inactive	inactive	inactive	inactive	inactive	–	–	–	inactive	inactive	inactive	inactive	inactive	–	–	–	–	–
C#C[C@]1(O)CC[C@H]2[C@@H]3CCC4=CC(=O)CCC4=C3C=C[C@@]21CC	inactive	13.3 µM (active)	inactive	inactive	inactive	inactive	inactive	–	–	–	inactive	–	inactive	1.06 µM (active)	inactive	inactive	–	–	–	inactive
C[N+]1(CCF)[C@@H]2CC[C@H]1CC(OC(=O)C(O)(c1ccccc1)c1ccccc1)C2 (stereo partly specified)	inactive	inactive	inactive	inactive	inactive	inactive	inactive	inactive	–	–	inactive	inactive	inactive	inactive	–	inactive	–	–	–	inactive
c1ccc2c(c1)sc1ccccc12	inactive	inactive	inactive	inactive	inactive	inactive	inactive	inactive	–	–	inactive	inactive	inactive	inactive	inactive	inactive	–	–	–	inactive
CC(C)(C)NCC(O)c1ccccc1Cl (stereo unspecified)	–	inactive	inactive	inactive	inactive	inactive	inactive	inactive	inactive	inactive	inactive	inactive	inactive	inactive	inactive	inactive	inactive	–	–	inactive
Cc1nc(N(C)C)nc(OC(=O)N(C)C)c1C	inactive	inactive	inactive	inactive	inactive	inactive	inactive	inactive	inactive	inactive	inactive	–	inactive	inactive	inactive	inactive	–	–	–	–
CC(C)(C)N(NC(=O)c1ccc(Cl)cc1)C(=O)c1ccccc1	–	inactive	inactive	inactive	2.71 µM (active)	3.83 µM (active)	inactive	inactive	inactive	–	inactive	–	inactive	inactive	–	–	inactive	inactive	inactive	–
CCCCC#N	inactive	inactive	inactive	inactive	–	inactive	inactive	inactive	–	–	inactive	inactive	inactive	inactive	–	inactive	–	–	–	–
N#CC(C#N)=Cc1ccc(O)c(O)c1	–	inactive	inactive	inactive	inactive	inactive	inactive	–	–	–	inactive	inactive	inactive	inactive	inactive	inactive	inactive	inactive	inactive	inactive
CC(C)(C)CC(C)(C)c1ccc(O)cc1	inactive	–	inactive	61.1 µM (active) and inactive	–	–	–	15.4 µM (active)	–	–	inactive	30.6 µM (active) and 33.5 µM (active)	57.7 µM (active) and 33.5 µM (active)	–	–	inactive	–	–	inactive	inactive
ClCc1ccccc1Cl	inactive	–	inactive	inactive	inactive	inactive	inactive	inactive	inactive	inactive	inactive	inactive	inactive	–	inactive	inactive	–	inactive	inactive	–
C[C@H](N)[C@H](O)c1ccc(O)c(O)c1	inactive	inactive	inactive	inactive	inactive	inactive	inactive	–	inactive	–	inactive	–	inactive	inactive	–	–	–	–	–	inactive
Cc1cnc(C2=NC(C)(C(C)C)C(=O)N2)c(C(=O)O)c1 (stereo unspecified)	–	inactive	inactive	inactive	–	inactive	inactive	inactive	inactive	inactive	inactive	inactive	inactive	inactive	inactive	inactive	inactive	inactive	inactive	–
O=S(=O)(c1ccccc1)c1ccccc1	inactive	–	inactive	inactive	inactive	inactive	inactive	inactive	inactive	inactive	inactive	–	inactive	–	–	inactive	–	–	–	–
